In PubChem BioAssay AID1159580 (chemical genetic matrix, 2015):
Screen size: about 5,500 compounds; about 2,000 (36%) were called active. Another 18% or so got no clear call; they are omitted. No stated cut-off is given here; in the data, active means normalized growth mostly below about 0.91 (no sharp cut-off); inconclusive means no clear call, values can overlap the other calls; inactive means mostly above about 0.92. The list shows a part of the results.

Assay: chemical genetic growth profiling, strain panel (AID 1159580);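 further: tested at 20 µM; growth read once vehicle control cultures reached saturation at 30 °C; 1 = growth at the plate median or of vehicle wells; lower values mean less growth of the strain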
Settings: S. cerevisiae deletion strains, growth OD

Measured: normalized growth

COc1ccc(/C=C/C(=O)c2ccc(O)cc2O)cc1
active: locus YAL021C, strain ccr4, active compounds read low 0.643 | locus YAL026C, strain drs2, active compounds read low 0.39 | locus YAL030W, strain snc1, active compounds read low 0.477 | locus YBL061C, strain skt5, active compounds read low 0.371 | locus YBR009C, strain hhf1, active compounds read low 0.329 | locus YBR023C, strain chs3, active compounds read low 0.296 | locus YBR171W, strain sec66, active compounds read low 0.736 | locus YBR231C, strain swc5, active compounds read low 0.35 | locus YBR279W, strain paf1, active compounds read low 0.486 | locus YCL011C, strain gbp2, active compounds read low 0.414 | locus YCL016C, strain dcc1, active compounds read low 0.398 | locus YCL061C, strain MRC1, active compounds read low 0.494 | locus YCL069W, strain vba3, active compounds read low 0.436 | locus YCR088W, strain abp1, active compounds read low 0.637 | locus YDL005C, strain med2, active compounds read low 0.412 | locus YDL040C, strain nat1, active compounds read low 0.68 | locus YDR001C, strain nth1, active compounds read low 0.546 | locus YDR069C, strain doa4, active compounds read low 0.815 | locus YDR137W, strain rgp1, active compounds read low 0.218 | locus YDR159W, strain sac3, active compounds read low 0.355 | locus YDR195W, strain ref2 0.69 | locus YDR297W, strain sur2, active compounds read low 0.643 | locus YDR334W, strain swr1, active compounds read low 0.383 | locus YDR335W, strain msn5, active compounds read low 0.477 | locus YDR392W, strain spt3, active compounds read low 0.107 | locus YEL003W, strain gim4, active compounds read low 0.333 | locus YEL037C, strain rad23, active compounds read low 0.678 | locus YEL061C, strain CIN8 (second series), active compounds read low 0.222 | locus YER015W, strain faa2, active compounds read low 0.496 | locus YER016W, strain bim1, active compounds read low 0.488 | locus YER111C, strain swi4, active compounds read low 0.193 | locus YER155C, strain BEM2 (second series), active compounds read low 0.125 | locus YFR010W, strain ubp6, active compounds read low 0.661 | locus YGL167C, strain pmr1, active compounds read low 0.782 | locus YGL173C, strain kem1, active compounds read low 0.326 | locus YGL227W, strain vid30, active compounds read low 0.246 | locus YGL240W, strain doc1, active compounds read low 0.349 | locus YGL253W, strain hxk2, active compounds read low 0.23 | locus YHR013C, strain ard1, active compounds read low 0.352 | locus YHR027C, strain rpn1, active compounds read low 0.59 | locus YHR030C, strain SLT2, active compounds read low 0.458 | locus YHR079C, strain IRE1, active compounds read low 0.48 | locus YHR142W, strain chs7, active compounds read low 0.175 | locus YJL092W, strain hpr5, active compounds read low 0.523 | locus YJL095W, strain BCK1 (second series), active compounds read low 0.187 | locus YJL095W, strain BCK1, active compounds read low 0.423 | locus YJL115W, strain asf1, active compounds read low 0.56 | locus YJL129C, strain trk1, active compounds read low 0.386 | locus YJL154C, strain vps35, active compounds read low 0.697 | locus YJL164C, strain tpk1, active compounds read low 0.324 | locus YJL166W, strain qcr8, active compounds read low 0.266 | locus YJL187C, strain SWE1, active compounds read low 0.492 | locus YJR066W, strain TOR1, active compounds read low 0.439 | locus YKL160W, strain elf1, active compounds read low 0.299 | locus YKR026C, strain gcn3, active compounds read low 0.784 | locus YKR091W, strain srl3, active compounds read low 0.699 | locus YLL001W, strain dnm1, active compounds read low 0.528 | locus YLL026W, active compounds read low 0.267 | locus YLL041C, strain sdh2, active compounds read low 0.615 | locus YLR027C, strain aat2, active compounds read low 0.369 | locus YLR113W, strain HOG1, active compounds read low 0.361 | locus YLR221C, strain rsa3, active compounds read low 0.28 | locus YLR258W, strain gsy2, active compounds read low 0.476 | locus YLR262C, strain YPT6 (second series), active compounds read low 0.221 | locus YLR320W, strain mms22, active compounds read low 0.14 | locus YLR342W, strain FKS1, active compounds read low 0.313 | locus YLR357W, strain rsc2, active compounds read low 0.633 | locus YLR370C, strain arc18, active compounds read low 0.619 | locus YLR384C, strain iki3, active compounds read low 0.671 | locus YML120C, strain ndi1, active compounds read low 0.336 | locus YMR058W, strain fet3, active compounds read low 0.34 | locus YMR125W, strain sto1, active compounds read low 0.205 | locus YMR129W, active compounds read low 0.707 | locus YMR205C, strain PFK2, active compounds read low 0.26 | locus YMR231W, strain pep5, active compounds read low 0.462 | locus YNL071W, strain lat1, active compounds read low 0.0785 | locus YNL183C, strain NPR1, active compounds read low 0.516 | locus YNL209W, strain ssb2, active compounds read low 0.661 | locus YNL248C, strain rpa49, active compounds read low 0.402 | locus YNL322C, strain KRE1 (second series), active compounds read low 0.618 | locus YNR049C, strain mso1, active compounds read low 0.631 | locus YOR001W, strain rrp6, active compounds read low 0.444 | locus YOR070C, strain gyp1, active compounds read low 0.336 | locus YOR080W, strain dia2, active compounds read low 0.631 | locus YOR083W, strain WHI5, active compounds read low 0.479 | locus YOR106W, strain vam3, active compounds read low 0.38 | locus YOR231W, strain MKK1, active compounds read low 0.495 | locus YOR265W, strain rbl2, active compounds read low 0.535 | locus YOR270C, strain vph1, active compounds read low 0.161 | locus YOR290C, strain snf2, active compounds read low 0.28 | locus YPL051W, strain arl3, active compounds read low 0.273 | locus YPL078C, strain atp4, active compounds read low 0.32 | locus YPL106C, strain sse1, active compounds read low 0.458 | locus YPL240C, strain hsp82, active compounds read low 0.44 | locus YPL256C, strain CLN2, active compounds read low 0.5
